# Rows were chosen to be rich in hits. Some 2.2% of all compounds tested hit in one or more screens of this group.
# aSyn 5UTR inh: 5' untranslated region of α-synuclein, MLPCN primary screen; inhibition, % (tested at 7.5 µM); alpha-synuclein 5'UTR reporter, inhibitor activity; AID 1813; 300,000 tested, 0.82% active; in the data active = inhibition above about 60%; inconclusive = no clear call, values can overlap the other calls;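 note: H4 neuroglioblastoma cells stably carrying SNCA 5'UTR luciferase fusion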
# IEC-6 cytotox: counter-screen for KLF5 inhibitors: cytotoxicity in IEC-6 cells | 290,000 tested, 0.78% active | IEC-6 cytotoxicity, luminescence viability | AID 1825 | inhibition, % at 5 µM; in the data active = inhibition above about 22%
# BaF3 parental: reduces parental Ba/F3 cell viability, JAK2V617F counter-screen | CellTiter-Glo ATP luminescence | inhibition, % at 5.6 µM | 220,000 tested, 1.1% active;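 active = inhibition above a per-campaign cutoff, the mean inhibition of all tested compounds plus 3 SD, cut at about 27% in these data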
# KLF5 inh: kruppel-like factor 5 inhibition | inhibition, % at 5 µM | 290,000 tested, 0.23% active | AID 1700 | DLD-1 KLF5 promoter-luciferase reporter, luminescence;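 active = inhibition above a per-plate limit of that plate's mean compound inhibition plus 3 SD, cut at about 60% in these data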;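 note: higher means less KLF5 promoter-driven luciferase light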
# Ba/F3 V617F tox: reduce viability of Ba/F3 cells dependent on JAK2V617F. Ba/F3 EpoR-JAK2V617F viability, ATP luminescence. inhibition, % at 5.6 µM. 220,000 tested, 1.1% active;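 active = inhibition above the campaign mean plus 3 SD over all tested compounds, cut at about 24% in these data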;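 note: cytokine-independent growth of Ba/F3 cells driven by EpoR plus mutant JAK2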
# APP transl inh: APP translation inhibition; AID 1285; inhibition, % at 2 µM; SH-SY5Y APP 5'UTR-luciferase reporter, luminescence; 190,000 tested, 0.82% active;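 active = inhibition above a set limit, derived from the sample mean plus 3 SD, cut at about 45% in these data; inconclusive = one replicate passes the limit while the other fails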
# A number is an active result; i = inactive; ? = inconclusive; nt = not tested or not shown; ! = not confirmed by another sample.
SMILES,aSyn 5UTR inh,IEC-6 cytotox,BaF3 parental,KLF5 inh,Ba/F3 V617F tox,APP transl inh
C=CCNc1cc(N2CCCC2)ccc1[N+](=O)[O-],i,i,i,i,i,57.0
CCCCOCCCNc1ncnc2c1[nH]c1ccccc12,i,i,61,i,64,i
N=C1S/C(=C\c2ccc(-c3cccc(Cl)c3)o2)C(=O)N1c1nccs1,i,i,i,i,i,i
COC(=O)c1cc(C(=O)c2ccc(Cl)cc2)n2c(=O)/c(=C\N(C)C)sc12,i,i,i,i,i,i
Cc1ccc2nc(/C(C#N)=C\c3ccc([N+](=O)[O-])o3)[nH]c2c1,i,i,i,i,i,i
Cc1cccc(C)c1NC(=S)N=Nc1c(O)n(C)c2ccc(S(=O)(=O)N3CCOCC3)cc12,71,i,i,i,i,i
CN1/C(=C\C=N\NC(=O)c2ccccc2Br)C(C)(C)c2ccccc21,i,i,62,i,54,i
CC(=O)Oc1c(C)c(=O)n(C)c2ccccc12,i,i,42,i,66,i
CCCCCc1ccc(OCCOCCn2c[n+](C)c3ccccc32)c(CCCCC)c1,i,i,81.5,i,100.8,i
Cc1ccc(-c2nn(-c3ccc(F)cc3)cc2C(=O)N(C)CC(=O)Nc2ccc(N3CCOCC3)cc2)cc1,i,nt,nt,nt,nt,nt
Cc1ccc(Cn2ccsc2=NC(=O)COC(=O)c2ccc(NC(=O)CC#N)cc2)cc1,i,nt,nt,nt,nt,nt
CC(C)c1nnc(NC(=O)c2nc(S(=O)(=O)Cc3ccc(F)cc3)ncc2Cl)s1,i,i,nt,i,nt,nt
CS(=O)(=O)c1nc(-c2ccc(F)cc2)cc(C(F)(F)F)n1,i,25,i,i,i,i
O=C(NC1CC1)C1=C[C@H](c2csc3ccccc23)C[C@H](OCCCCO)O1,i,i,i,i,i,i
COc1cc2c(cc1OC)C(c1cccs1)N(C(=O)C(C)C)CC2 (stereo not given),i,i,i,i,i,i
CSc1ccccc1NC(=O)c1c(Br)cnn1C,i,i,i,i,i,51
CN(C)c1cc(Nc2ccc(O)cc2)c([N+](=O)[O-])c2nonc12,i,i,i,i,i,nt
N=c1c2c(-c3ccccc3)c(-c3ccccc3)n(Cc3ccccc3)c2ncn1CCCn1ccnc1,i,i,i,i,i,83.1
Cc1ccc(Nc2cc(C)c(O)c(C)c2)cc1,i,i,nt,i,nt,nt
Cn1cc(/C=N/n2cnc3scc(-c4ccc(Cl)cc4)c3c2=O)c2ccccc21,87.0,22.0,i,i,i,90.4
CCOC(=O)c1c(C)[nH]c(C(=O)Nc2ccc(NC(C)=O)cc2)c1C,89,i,i,i,i,i
O=C(O)c1ccc2cc(-c3ccccc3)[nH]c2c1,66,nt,nt,nt,nt,nt
O=C(NNC(=O)c1cccs1)c1ccc(Cl)nc1,i,nt,nt,nt,nt,nt
CN(c1ccccc1)S(=O)(=O)c1ccc(NC(=O)c2ccccc2)cc1,i,i,i,i,i,i
Cc1cc(=O)[nH]c(N=N/C(=N/Nc2ccc(O)cc2)c2ccccc2)n1,i,i,i,i,i,i
SMILES,aSyn 5UTR inh,IEC-6 cytotox,BaF3 parental,KLF5 inh,Ba/F3 V617F tox,APP transl inh
COc1ccc(C(=O)CSc2ccc(-c3ccccc3)nn2)cc1,i,i,i,i,i,i
Cc1cccc2cc(-c3ccccc3)c(-c3ccccc3)c[n+]12,i,i,72,i,90,i
COc1ccc(/C=C2\CN(Cc3ccccc3)C/C(=C\c3ccc(OC)cc3OC)C2=O)c(OC)c1,i,i,i,i,i,i
O=C(c1ccco1)N1CCN(Cc2cc(=O)c(OCc3ccccc3Cl)co2)CC1,i,nt,nt,nt,nt,nt
CN(C)S(=O)(=O)N(CC(=O)Nc1ccc(F)c(F)c1)c1ccccc1,i,i,i,i,i,59
CC(=O)Nc1ccc(Nc2nc(C)c([N+](=O)[O-])c(N(C)c3ccccc3)n2)cc1,85.6,i,i,i,i,nt
N#CC1=C(N)Oc2c(ccc3ccccc23)C1c1cccs1 (stereo not given),110,i,i,i,i,i
CCOCCCNc1ncnc2c1[nH]c1ccccc12,i,i,i,i,i,i
Clc1ccc2nc(SCc3nnc(-c4ccccc4)o3)[nH]c2c1,i,i,i,i,i,i
Cc1ccc(CSc2nnc(SCC(=O)N/N=C/C=C/c3ccco3)s2)cc1,i,i,i,i,i,i
CCS(=O)(=O)N1CCC(NC(=O)C(Cc2ccc(OC)c(OC)c2)NC(C)=O)CC1 (stereo not given),i,i,nt,i,nt,nt
COc1ccc(OC)c(Nc2nc(NCCCN(C)C)nc(N)c2[N+](=O)[O-])c1,i,i,50,i,58,nt
Cc1cc(C)c(NC(=O)CSc2nnc(CN3CCOCC3)n2C)c(C)c1,i,i,nt,i,nt,nt
O=C(CCN1C(=O)c2ccccc2S1(=O)=O)Nc1cc(Cl)ccc1Cl,i,nt,nt,nt,nt,nt
Clc1ccc(C[n+]2cc(-c3ccccc3)n3c2CCCCC3)c(Cl)c1,i,i,79,i,86,i
COc1ccccc1NC(=S)N1CCCCCC1,i,i,nt,i,nt,nt
O=C(CNC(=O)c1ccccc1O)N/N=C/c1cc(Br)ccc1OC(=O)/C=C/c1ccco1,68.1,i,i,i,i,i
Nc1cc(=O)[nH]c(SCc2nc3ccccc3n2Cc2ccccc2)n1,i,i,i,i,i,46.3
Nc1ncc(-c2nnnn2-c2ccc(Cl)cc2)c(-c2ccc(Cl)cc2)n1,i,i,31.5,i,27.6,i
CNC(=O)N(C1=NCCCCC1)c1ccc(Br)cc1,i,i,i,i,i,45
CCOC(=O)C1CCN(CCCSc2ccc(C)cc2)CC1,i,i,nt,i,nt,nt
Cc1ccc2ccc[n+](Cc3ccccc3)c2c1,i,nt,nt,nt,nt,nt
O=C(NC1CC1)c1ccc(NS(=O)(=O)c2ccc(F)cc2)cc1,i,nt,nt,nt,nt,nt
Cc1ccc(CSc2nnc(SCC(=O)N/N=C/C=C/c3ccccc3[N+](=O)[O-])s2)cc1,89.3,i,i,i,i,i
COc1cccc(COC(=O)C2CCN(S(=O)(=O)c3ccc(C)cc3C)CC2)c1OC,i,nt,nt,nt,nt,nt
SMILES,aSyn 5UTR inh,IEC-6 cytotox,BaF3 parental,KLF5 inh,Ba/F3 V617F tox,APP transl inh
Cc1cc(NC(=O)CSc2nc3c(cc2C#N)CCC3)no1,i,i,nt,i,nt,nt
Cc1ccc(-c2nn3nnnc3c3ccccc23)cc1C,i,i,i,i,i,i
CCN1CCN(Cc2ccc(NC(=O)c3cc(NC(=O)c4cc(-c5ccc(OC)cc5)n[nH]4)cc(OC)c3)cc2C(F)(F)F)CC1,106,nt,nt,nt,nt,nt
CC(=O)c1sc(Nc2nc(C)cc(C)n2)nc1C,i,i,i,i,i,83
COc1ccc(CNC[C@@H](CCCCN(C)Cc2ccc(OC)cc2)N2C[C@H](c3ccccc3)N(CCc3ccc(Cl)c(Cl)c3)C(=O)C2=O)cc1,92.2,i,i,i,i,i
CC1CCc2c(sc3[nH]c(=S)n(C)c(=O)c23)C1 (stereo not given),i,i,nt,i,nt,nt
O=C(NCCc1ccccc1)c1ccc2nccnc2c1,63,i,i,i,i,i
Cc1ccc2nc(NS(=O)(=O)c3cn(C)nc3C)sc2c1,i,i,nt,i,nt,nt
Cc1ccccc1Nc1nc(N)nc(COC(=O)[C@@H](NC(=O)c2c(F)cccc2F)C(C)C)n1,i,nt,nt,nt,nt,nt
